Laboratory results as given in PubChem BioAssay (Tox21).
Unmarked numbers belong to inactive results. Inconclusive results are not listed. Entries that show only a call come without a potency. The source made the active and inactive calls. Unless noted, calls follow the shape of the dose curve; as a rule, active = well fitted curve in the direction sought with a large enough effect in the repeat runs; inconclusive = weak or mixed curves; inactive = flat fitted curve, though single readings scatter.

Assays:
[1] = qHTS assay to test for compound auto fluorescence at 535 nm (green) in HEK293 cells (AID 720680)
[2] = qHTS assay to test for compound auto fluorescence at 460 nm (blue) in HEK293 cell free culture (AID 720681)
Summary of the method: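 Test compounds were pinned into cell-free culture medium (DMEM with 10% FBS) and fluorescence was read directly at Ex/Em 405/460 nm. Signals were expressed as fluorescence equivalents of triamterene, with DMSO vehicle as control.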

[3] = qHTS assay to test for compound auto fluorescence at 535 nm (green) in HEK293 cell free culture (AID 720682)
Summary of the method: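 Fluorescein serves as the green reference fluorophore; each compound's intrinsic emission at 535 nm (excitation 485 nm) is reported as an equivalent amount of that dye, measured in serum-containing DMEM without cells.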

[4] = qHTS assay to test for compound auto fluorescence at 590 nm (red) in HEK293 cell free culture (AID 720683)
Summary of the method: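 Tox21 10K library compounds were pinned into cell-free DMEM with 10% FBS and fluorescence was read at excitation 540 nm. Activity is expressed as Rose Bengal sodium equivalency.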

[5] = qHTS assay to test for compound auto fluorescence at 460 nm (blue) in HepG2 cell free culture (AID 720685)
Summary of the method: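 Cell-free plates of MEM plus 10% FBS received 23 nL compound or DMSO vehicle; blue-channel (405/460 nm) intensity scored against triamterene as reference fluorophore.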

[6] = qHTS assay to test for compound auto fluorescence at 535 nm (green) in HepG2 cell free culture (AID 720686)
[7] = biological target: Glucocorticoid receptor (Homo sapiens) (UniProt P04150); assay: qHTS assay to identify small molecule agonists of the glucocorticoid receptor (GR) signaling pathway (AID 720691; active = well fitted activation curve with a large enough effect in the signal ratio in the repeat runs, not every such curve was filed as active; the % refers to the signal ratio)
Chain of Glucocorticoid receptor (Homo sapiens) (P04150 whole entry, looked up): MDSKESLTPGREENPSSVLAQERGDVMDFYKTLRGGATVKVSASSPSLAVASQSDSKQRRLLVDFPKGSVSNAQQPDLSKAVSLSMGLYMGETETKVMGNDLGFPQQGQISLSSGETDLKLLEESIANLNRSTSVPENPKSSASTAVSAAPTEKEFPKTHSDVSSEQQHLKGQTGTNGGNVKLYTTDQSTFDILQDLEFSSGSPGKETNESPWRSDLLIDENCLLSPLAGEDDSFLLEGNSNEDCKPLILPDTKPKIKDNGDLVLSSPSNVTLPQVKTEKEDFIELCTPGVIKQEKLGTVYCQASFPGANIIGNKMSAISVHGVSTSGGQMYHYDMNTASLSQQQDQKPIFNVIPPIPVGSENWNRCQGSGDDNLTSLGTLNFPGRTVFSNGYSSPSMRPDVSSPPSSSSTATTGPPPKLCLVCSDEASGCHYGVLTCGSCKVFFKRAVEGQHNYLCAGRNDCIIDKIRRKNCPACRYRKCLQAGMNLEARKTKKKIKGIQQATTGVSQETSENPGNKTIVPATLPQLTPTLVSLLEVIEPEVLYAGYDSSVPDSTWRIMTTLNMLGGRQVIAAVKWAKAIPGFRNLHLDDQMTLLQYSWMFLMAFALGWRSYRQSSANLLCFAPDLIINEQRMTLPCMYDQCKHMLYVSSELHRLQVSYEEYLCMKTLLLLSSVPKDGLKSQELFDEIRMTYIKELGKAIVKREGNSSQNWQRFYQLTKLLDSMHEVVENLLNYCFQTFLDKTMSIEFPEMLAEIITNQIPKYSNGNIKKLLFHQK
Summary of the method: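 Measures GR pathway activation through a GRE-beta-lactamase reporter stably integrated in HeLa cells, with 18 h compound treatment at 37 C and fluorescence detection using a FRET substrate.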

[8] = biological target: Glucocorticoid receptor (Homo sapiens) (UniProt P04150); assay: qHTS assay to identify small molecule antagonists of the glucocorticoid receptor (GR) signaling pathway (AID 720692; active = well fitted inhibition curve with a large enough effect in the signal ratio in the repeat runs, not every such curve was filed as active; the % refers to the signal ratio; also: potency is read from the fitted curve at half-maximal effect)
Summary of the method: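 Tox21 10K library screened in concentration-response for blockade of dexamethasone (5 nM final)-induced GRE-bla reporter activity in HeLa cells; 18 h treatment, fluorescence read.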

[9] = qHTS assay to test for compound auto fluorescence at 460 nm (blue) in HepG2 cells (AID 720687)
Summary of the method: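 Cells (2,000/well in MEM with 10% FBS) attached overnight at 37 C, then were exposed to compound or DMSO for 1 hr at 37 C, 5% CO2. Fluorescence read at Ex/Em 405/460 nm, expressed as triamterene-equivalent signal.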

[10] = qHTS assay to test for compound auto fluorescence at 590 nm (red) in HepG2 cell free culture (AID 720684)
Summary of the method: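 Readout: intrinsic compound fluorescence at 590 nm emission after 540 nm excitation, scaled to Rose Bengal sodium. Matrix was cell-free MEM with 10% FBS; DMSO vehicle wells served as control.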

Structure (SMILES): Cc1cc(=O)[nH]o1
- outcome [1]: inactive
- outcome [2]: inactive
- outcome [3]: inactive
- outcome [4]: inactive
- outcome [5]: inactive
- outcome [6]: inactive
- outcome [7]: inactive
- Potency [8]: inactive

Structure (SMILES): CO[C@@H]1[C@H](OC(=O)NC(=O)CCl)CC[C@]2(CO2)[C@H]1[C@@]1(C)O[C@@H]1CC=C(C)C
- fluorescence, % of fluorescein [1]: -0.127% [at 18.6 µM]
- fluorescence, % of fluorescent control [2]: -0.0636% [at 18.6 µM]
- activity change [3]: 0.201% [at 18.6 µM]
- fluorescence, % of fluorescent control [4]: -0.369% [at 18.6 µM]
- fluorescence, % of fluorescent control [5]: -0.133% [at 18.6 µM]
- fluorescence, % of fluorescein control [6]: -0.0091% [at 18.6 µM]
- fluorescence, % of fluorescent control [9]: 0.154% [at 18.6 µM]
- outcome [7]: inactive

Structure (SMILES): Cl/C=C\C[N+]12CN3CN(CN(C3)C1)C2
- outcome [1]: inactive
- outcome [2]: inactive
- outcome [3]: inactive
- outcome [4]: inactive
- outcome [5]: inactive
- outcome [6]: inactive
- outcome [9]: inactive
- outcome [7]: inactive

Structure (SMILES): C=CC(=O)OCCCCO
- outcome [1]: inactive
- outcome [2]: inactive
- outcome [3]: inactive
- outcome [4]: inactive
- outcome [5]: inactive
- outcome [6]: inactive
- outcome [9]: inactive
- outcome [7]: inactive

Structure (SMILES): OC(c1ccc(Cl)cc1)(c1ccc(Cl)cc1)c1cccnc1
- outcome [1]: inactive
- outcome [2]: inactive
- outcome [3]: inactive
- outcome [4]: inactive
- outcome [5]: inactive
- outcome [6]: inactive
- outcome [9]: inactive
- Potency [8]: 49 µM (active)

Structure (SMILES): CCOc1ccc(C(C)(C)COCc2cccc(Oc3ccccc3)c2)cc1
- outcome [1]: inactive
- outcome [2]: inactive
- outcome [3]: inactive
- outcome [4]: inactive
- outcome [5]: inactive
- outcome [6]: inactive
- outcome [9]: inactive
- outcome [7]: inactive
- Potency [8]: inactive

Structure (SMILES): CC(C)=CCOc1c2occc2cc2ccc(=O)oc12
- outcome [1]: inactive
- outcome [2]: inactive
- outcome [3]: inactive
- outcome [4]: inactive
- outcome [5]: inactive
- outcome [6]: inactive
- outcome [9]: inactive

Structure (SMILES): O=C(O)C1(c2ccc3c(c2)OC[C@H](Cc2ccc(-c4ccccc4)cc2)[C@H]3O)CCCC1
- outcome [1]: inactive
- outcome [2]: inactive
- outcome [3]: inactive
- outcome [4]: inactive
- outcome [5]: inactive
- outcome [6]: inactive
- outcome [9]: inactive

Structure (SMILES): COP(=O)(OC)O/C(=C/Cl)c1cc(Cl)c(Cl)cc1Cl
- outcome [1]: inactive
- outcome [2]: inactive
- outcome [3]: inactive
- outcome [4]: inactive
- outcome [5]: inactive
- outcome [6]: inactive
- outcome [9]: inactive

Structure (SMILES): CCOC(=O)[C@]1(c2ccccc2)Oc2ccccc2[C@@H]1N
- outcome [2]: inactive
- outcome [3]: inactive
- outcome [4]: inactive
- outcome [10]: inactive
- outcome [5]: inactive
- outcome [6]: inactive
- outcome [9]: inactive

Structure (SMILES): ClCC(Br)CBr (stereo not given)
- outcome [1]: inactive
- outcome [2]: inactive
- outcome [3]: inactive
- outcome [4]: inactive
- outcome [5]: inactive
- outcome [6]: inactive
- outcome [9]: inactive
- outcome [7]: inactive
- Potency [8]: inactive

Structure (SMILES): COC(=O)C(Cl)C(=O)OC
- outcome [1]: inactive
- outcome [2]: inactive
- outcome [3]: inactive
- outcome [4]: inactive
- outcome [5]: inactive
- outcome [6]: inactive
- outcome [9]: inactive
- outcome [7]: inactive

Structure (SMILES): O=Cc1ccc(Cl)cc1Cl
- outcome [1]: inactive
- outcome [2]: inactive
- outcome [3]: inactive
- outcome [4]: inactive
- outcome [5]: inactive
- outcome [6]: inactive
- outcome [9]: inactive
- outcome [7]: inactive

Structure (SMILES): [O-][Cl+]O
- outcome [1]: inactive
- outcome [2]: inactive
- outcome [3]: inactive
- outcome [4]: inactive
- outcome [5]: inactive
- outcome [6]: inactive
- outcome [7]: inactive
- Potency [8]: inactive

Structure (SMILES): Cc1ccccc1C(=O)Nc1cccc(OC(C)C)c1
- outcome [1]: inactive
- outcome [2]: inactive
- outcome [3]: inactive
- outcome [4]: inactive
- outcome [5]: inactive
- outcome [6]: inactive
- outcome [9]: inactive
- outcome [7]: inactive
- Potency [8]: inactive

Structure (SMILES): C=CC(=O)OCC(C)C
- outcome [1]: inactive
- outcome [2]: inactive
- outcome [3]: inactive
- outcome [4]: inactive
- outcome [5]: inactive
- outcome [6]: inactive
- outcome [9]: inactive
- outcome [7]: inactive

Structure (SMILES): CCCCN(N=O)C(=N)N[N+](=O)[O-]
- outcome [1]: inactive
- outcome [2]: inactive
- outcome [3]: inactive
- outcome [4]: inactive
- outcome [5]: inactive
- outcome [6]: inactive
- outcome [9]: inactive
- outcome [7]: inactive

Structure (SMILES): COc1nn(CSP(=S)(OC)OC)c(=O)s1
- outcome [1]: inactive
- outcome [2]: inactive
- outcome [3]: inactive
- outcome [4]: inactive
- outcome [5]: inactive
- outcome [6]: inactive
- outcome [9]: inactive
- outcome [7]: inactive

Structure (SMILES): Brc1ccccc1
- outcome [1]: inactive
- outcome [2]: inactive
- outcome [3]: inactive
- outcome [4]: inactive
- outcome [5]: inactive
- outcome [6]: inactive
- outcome [9]: inactive
- outcome [7]: inactive

Structure (SMILES): CC(C)(C)C(O)C(Oc1ccc(Cl)cc1)n1cncn1 (stereo not given)
- outcome [2]: inactive
- outcome [3]: inactive
- outcome [4]: inactive
- outcome [10]: inactive
- outcome [5]: inactive
- outcome [6]: inactive
- outcome [9]: inactive

Structure (SMILES): NS(=O)(=O)C(F)(F)C(F)(F)C(F)(F)C(F)(F)C(F)(F)C(F)(F)C(F)(F)C(F)(F)F
- outcome [1]: inactive
- outcome [2]: inactive
- outcome [3]: inactive
- outcome [4]: inactive
- outcome [5]: inactive
- outcome [6]: inactive
- outcome [9]: inactive
